Data published in the supplement of paper PMC6555819.

Key:
Test in all cases: PBM binding z-score (relative to random genomic background probes); higher = stronger binding; sequences stand for … in GC…GCGATTGACAGCGTAGAATGAAGG
[1] = test system: FXR:RXRa (NR concentration 270 nM, RXRa partner concentration 90 nM)
How it was run: (§1)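 Custom Agilent 4×180K protein-binding microarrays carried double-stranded probes, each with a 34-nt variable region. These regions held direct-repeat seeds, single-nucleotide variants, half-site ablations and random human genomic background sequences. Ligand-free nuclear receptor dimers were incubated on the arrays for 1 h, antibodies against each partner (one per run) detected binding, and scanned fluorescence was regression-normalized. Binding z-scores take the random background probes as reference.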

[2] = test system: LXRa:RXRa (NR concentration 270 nM, RXRa partner concentration 90 nM)
How it was run: as §1

[3] = test system: LXRa homodimer (NR concentration 270 nM)
How it was run: as §1

[4] = test system: LXRb:RXRa (NR concentration 270 nM, RXRa partner concentration 90 nM)
How it was run: as §1

[5] = test system: LXRb homodimer (NR concentration 270 nM)
How it was run: as §1

[6] = test system: PPARa:RXRa (NR concentration 270 nM, RXRa partner concentration 90 nM)
How it was run: as §1

[7] = test system: PPARg:RXRa (NR concentration 180 nM, RXRa partner concentration 90 nM)
How it was run: as §1

[8] = test system: PPARg:RXRa 270nM:90nM, anti-RXR (NR concentration 270 nM, RXRa partner concentration 90 nM)
How it was run: as §1

[9] = test system: PPARg:RXRa 30nM:10nM, anti-RXR (NR concentration 30 nM, RXRa partner concentration 10 nM)
How it was run: as §1

[10] = test system: PPARg:RXRa 90nM:30nM, anti-RXR (NR concentration 90 nM, RXRa partner concentration 30 nM)
How it was run: as §1

[11] = test system: PPARg:RXRa DBDmut IVT, anti-RXR (DBD mutation: RXRa K156A/R161A, NR concentration 270 nM, RXRa partner concentration 90 nM)
How it was run: as §1

[12] = test system: PPARg:RXRa IVT, anti-PPARg (NR concentration 270 nM, RXRa partner concentration 90 nM)
How it was run: as §1

[13] = test system: PPARg DBDmut:RXRa IVT, anti-PPARg (DBD mutation: PPARg1 K132A/R137A, NR concentration 270 nM, RXRa partner concentration 90 nM)
How it was run: as §1

[14] = test system: PPARg DBDmut IVT, anti-PPARg (DBD mutation: PPARg1 K132A/R137A, NR concentration 270 nM)
How it was run: as §1

[15] = test system: PPARg homodimer (NR concentration 180 nM)
How it was run: as §1

[16] = test system: PXR:RXRa (NR concentration 270 nM, RXRa partner concentration 90 nM)
How it was run: as §1

[17] = test system: PXR homodimer (NR concentration 270 nM)
How it was run: as §1

[18] = test system: RARa:RXR (NR concentration 270 nM, RXRa partner concentration 90 nM)
How it was run: as §1

[19] = test system: RARa homodimer (NR concentration 270 nM)
How it was run: as §1

[20] = test system: RARb:RXRa (NR concentration 270 nM, RXRa partner concentration 90 nM)
How it was run: as §1

Sequence	PBM binding z-score [1]	PBM binding z-score [2]	PBM binding z-score [3]	PBM binding z-score [4]	PBM binding z-score [5]	PBM binding z-score [6]	PBM binding z-score [7]	PBM binding z-score [8]	PBM binding z-score [9]	PBM binding z-score [10]	PBM binding z-score [11]	PBM binding z-score [12]	PBM binding z-score [13]	PBM binding z-score [14]	PBM binding z-score [15]	PBM binding z-score [16]	PBM binding z-score [17]	PBM binding z-score [18]	PBM binding z-score [19]	PBM binding z-score [20]
AGAATGAGGTGATACGTAGATCAGGGAAGAAAGT	0.335	-0.0138	-0.435	-0.252	-0.444	1.52	1.16	1.16	0.448	0.958	4.06	2.23	1.58	0.564	0.0718	-0.029	0.133	0.117	-0.0248	0.411
CCAGACAGGTGCGAAGGTAACTCAGCCTCGATTA	-0.321	-0.36	-0.34	-0.424	-0.755	-0.406	0.0695	-0.0964	-0.987	-0.523	-0.128	-0.749	-1.66	-1.77	-0.207	-0.494	-0.385	-0.323	0.0972	-0.199
ACTAGCAGGCCAAGTTTGGGCCACTCAAACAAAG	-0.478	-0.716	-0.865	-0.61	-1.23	-0.243	-0.254	-0.685	-0.785	-0.814	0.654	0.241	-1.11	-0.696	-1.66	-0.855	-0.899	-0.593	-1.32	0.466
TCTGTTAGGTCAACGATGGTCAGCTAATCTGCTA	4.02	3.8	0.814	2.6	1.88	3.76	2.17	3.13	3.15	3.12	3.53	4	2.9	2.09	2.86	2.43	0.247	3.28	1.58	4.37
CCTGCTGGGCCATTCAGAGGTCATTGATCATATG	2.79	4.29	6.46	4.01	0.198	3.65	0.755	1.86	0.0618	1.15	0.632	1.28	-1.02	-0.733	1.68	4.82	2.03	4.69	-0.506	3.23
GCTGCTAGGTCAACGGATGGTCAGCTAAAGCTCG	3.29	2.35	-0.22	1.34	-0.253	3.2	2.58	2.83	0.601	2.06	4.91	3.99	0.0458	-0.872	1.84	1.21	-0.834	2.51	-0.435	4.19
CGTGCTAGGTCAATGGTCAGCTAAAGCAGCTCGC	3.1	2.22	0.0909	1.37	-0.184	3.03	5.04	5.55	2.98	5.12	4.64	4.42	0.168	-1.05	1.65	0.869	-0.615	1.59	-0.282	3.77
CCTTGCGGGTCAAGGTTATAGCACGGGTGGTACG	4.66	3.22	0.11	2.6	-0.432	4.96	5.05	5.18	2.05	4.21	3.71	5.26	-0.0608	-0.506	2.01	2.93	0.309	3.7	0.296	3.82
ACAGACAGGTGAGTGAAGGTAACTCTGCTGGACG	0.466	0.168	-0.478	-0.2	-0.638	0.435	0.657	-0.0647	-0.0941	0.019	0.709	0.604	0.385	0.0284	-0.0621	-0.18	-0.457	0.173	-0.76	0.594
GCTGCTAGGTCAACTGCTGGTCAGCTAAAGCTCG	4.1	3.03	0.0225	1.95	-0.0517	3.53	2.54	2.94	0.291	1.66	5.01	4.38	-0.67	-1.29	0.927	1.25	-0.956	2.52	-0.88	4.34
AGAATGAGGTTATACGTAGATCACGGAAGAAAGT	2.18	2.11	0.266	1.61	-0.128	3.03	1.91	2.03	0.729	1.42	4.13	2.15	1.62	1.21	0.376	1.19	0.48	1.72	0.335	1.53
ATCGAAAGGTCGACGAGGTGAGTATTCACCGTTT	4.22	3.41	-0.275	2.63	0.0468	4.26	2.45	2.99	1.55	1.94	0.554	2.07	1.07	0.398	0.854	2.94	0.386	3.29	-0.0728	3.91
CCTTGTTGGTCAAGGTCACACACGCTATAGGTAC	4.42	3.87	2.19	3.91	0.763	4.27	3.05	3.47	1.21	2.69	2.48	3.71	1.18	0.66	2.49	4.23	1.5	4.45	1.4	4.3
CAGCCTAGGTCAGGGCGAGTATAGGAGGAACGTT	1.8	0.876	-0.437	0.505	-1.08	2.07	1.03	1.29	0.157	0.783	1.68	1.54	-1.19	-1.55	0.665	0.305	-0.665	1.11	-0.626	3.19
CCAGACAGGTGAAAGGTAACCCAGTCTGGTACGC	0.66	0.713	-0.512	0.445	-0.0532	3.4	5.86	5.65	3.97	5.97	1.94	3.53	-0.215	-0.209	0.618	0.694	-0.254	1.53	0.316	1.27
